# Test results published in PubChem BioAssay (Tox21).
# Results filed as inconclusive are left out. Where a call stands in place of a potency, no number is given. Active and inactive are the calls of the source. Unless noted, calls come from the whole dose curve; as a rule, active = well fitted curve in the direction sought with a large enough effect in the repeat runs; inconclusive = weak or mixed curves; inactive = no such curve, though single readings can be large; an effect the other way counts as inactive or inconclusive.
# Key:
# [1] = qHTS assay to identify small molecule antagonists of the glucocorticoid receptor (GR) signaling pathway - cell viability counter screen (AID 720693); note: nearly all actives have a fitted effect of over 55% in size
# [2] = qHTS assay for identifying genotoxic compounds that show differential cytotoxicity against isogenic chicken DT40 cell lines with known DNA damage response pathways - wild type cell line (AID 743012); note: nearly all actives have a fitted effect of over 60% in size; note: potency is the fitted concentration of half-maximal effect
# Method in brief: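 Parental DNA repair-proficient DT40 cells, 300 per well, were pre-incubated ~0.5 h at 37 C/5% CO2, pin-dosed with compounds in DMSO, then incubated 40 h. Viability was read as CellTiter-Glo luminescence after 30 min at room temperature.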
# [3] = qHTS assay for identifying genotoxic compounds that show differential cytotoxicity against isogenic chicken DT40 cell lines with known DNA damage response pathways - Rev3 mutant cell line (AID 743014); note: nearly all actives have a fitted effect of over 55% in size; note: potency is the fitted concentration of half-maximal effect
# [4] = qHTS assay for identifying genotoxic compounds that show differential cytotoxicity against isogenic chicken DT40 cell lines with known DNA damage response pathways - Rad54/Ku70 mutant cell line (AID 743015); note: nearly all actives have a fitted effect of over 60% in size; note: potency is the fitted concentration of half-maximal effect
# [5] = qHTS assay to identify small molecule antagonists of the androgen receptor (AR) signaling pathway - cell viability counter screen (AID 743033; note: nearly all actives have a fitted effect of over 45% in size)
# [6] = qHTS assay to identify small molecule antagonists of the androgen receptor (AR) signaling pathway using the MDA cell line - cell viability counter screen (AID 743041; note: nearly all actives have a fitted effect of over 45% in size)
# Method in brief: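 R1881-driven MDA-kb2 AR-luc cells, 3,000/well, were dosed with library compounds for 16 h; cell health came from CellTiter-Fluor fluorescence in the reporter wells.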
# [7] = qHTS assay to identify small molecule antagonists of the thyroid receptor (TR) signaling pathway - cell viability counter screen (AID 743064); note: nearly all actives have a fitted effect of over 50% in size; note: potency is the fitted concentration of half-maximal effect
# Method in brief: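 Same-well viability check: GH3.TRE-Luc cells stimulated with 1 nM T3 alongside test compound for 23.5 h, followed by CellTiter-Fluor fluorescence.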
# [8] = qHTS assay to identify small molecule antagonists of the thyroid receptor (TR) signaling pathway (AID 743065); note: nearly all actives have a fitted effect of over 55% in size; note: potency is the fitted concentration of half-maximal effect
# Method in brief: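 Antagonism measured as loss of luciferase signal in GH3 cells stably carrying a TRE-luciferase reporter, co-treated with compound and T3 (1 nM final) for 23.5 h at 37 C. Viability was read in the same well by CellTiter-Fluor.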
# [9] = system: thyroid hormone receptor (rat, GH3 cells); test: qHTS assay to identify small molecule agonists of the thyroid receptor (TR) signaling pathway (AID 743066; calls by dose curve)
# [10] = qHTS assay to identify small molecule antagonists of the estrogen receptor alpha (ER-alpha) signaling pathway - cell viability counter screen (AID 743074; calls by dose curve;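 note: HEK293 cells carrying ER-alpha-UAS-bla reporter stimulated with 17beta-estradiol; nearly all actives have a fitted effect of over 45% in size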)
# [11] = qHTS assay to identify small molecule antagonists of the estrogen receptor alpha (ER-alpha) signaling pathway using the BG1 cell line - cell viability counter screen (AID 743081);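 note: compound given together with 17beta-estradiol as the ER stimulus; series mostly up to about 70 µM; nearly all actives have a fitted effect of over 45% in size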
# Aromatase (Homo sapiens) = Aromatase (Homo sapiens) (UniProt P11511); test: qHTS assay to identify aromatase inhibitors (AID 743083); note: series mostly up to about 70 µM; nearly all actives have a fitted effect of over 55% in size
# [12] = target: Estrogen receptor (Homo sapiens) (UniProt P03372); test: qHTS assay to identify small molecule antagonists of the estrogen receptor alpha (ER-alpha) signaling pathway (AID 743069; active = well fitted curve in the direction sought with a large enough effect in the signal ratio in the repeat runs, not every such curve was filed as active; the % refers to the signal ratio)
# Method in brief: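 Compound effects are measured against 17beta-estradiol stimulation in HEK293 cells with a UAS-controlled beta-lactamase reporter for ER-alpha. Exposure lasts 18 hr at 37C; LiveBLAzer B/G FRET substrate follows for 2 hr at room temperature.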
# [13] = target: Estrogen receptor (Homo sapiens) (UniProt P03372); test: qHTS assay to identify small molecule agonists of the estrogen receptor alpha (ER-alpha) signaling pathway (AID 743075; calls by dose curve)
# [14] = qHTS assay to identify small molecule antagonists of the estrogen receptor alpha (ER-alpha) signaling pathway using the BG1 cell line (AID 743080; calls by dose curve;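 note: BG1 cells stimulated with 17beta-estradiol alongside compound; series mostly up to about 70 µM; nearly all actives have a fitted effect of over 25% in size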)
# Method in brief: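 BG1-Luc-4E2 cells (endogenous full-length ER-alpha, 4xERE luciferase) hormone-starved 5 days in charcoal-stripped FBS, plated 4,000/well for 24 h, then compound plus 17beta-estradiol for 21.5 h at 37 C; ONE-Glo luminescence read.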
# [15] = target: Estrogen receptor (Homo sapiens) (UniProt P03372); test: qHTS assay to identify small molecule agonists of the estrogen receptor alpha (ER-alpha) signaling pathway using the BG1 cell line (AID 743079); note: nearly all actives have a fitted effect of over 20% in size
# Sequence of Aromatase (Homo sapiens) (P11511 whole entry, looked up): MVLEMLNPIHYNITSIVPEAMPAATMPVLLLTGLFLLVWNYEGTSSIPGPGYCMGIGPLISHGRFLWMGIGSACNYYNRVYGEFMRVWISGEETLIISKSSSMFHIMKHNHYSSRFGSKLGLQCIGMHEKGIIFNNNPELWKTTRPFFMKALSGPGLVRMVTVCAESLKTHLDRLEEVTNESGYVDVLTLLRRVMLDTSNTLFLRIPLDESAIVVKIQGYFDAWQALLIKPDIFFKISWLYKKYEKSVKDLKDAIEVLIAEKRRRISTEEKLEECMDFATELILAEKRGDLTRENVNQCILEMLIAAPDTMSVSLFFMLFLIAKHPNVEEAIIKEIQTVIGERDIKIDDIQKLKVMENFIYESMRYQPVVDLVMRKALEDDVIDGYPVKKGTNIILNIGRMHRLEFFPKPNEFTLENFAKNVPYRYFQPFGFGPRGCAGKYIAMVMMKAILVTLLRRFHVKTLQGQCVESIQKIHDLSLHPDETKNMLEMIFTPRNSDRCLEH
# Sequence of Estrogen receptor (Homo sapiens) (P03372 whole entry, looked up): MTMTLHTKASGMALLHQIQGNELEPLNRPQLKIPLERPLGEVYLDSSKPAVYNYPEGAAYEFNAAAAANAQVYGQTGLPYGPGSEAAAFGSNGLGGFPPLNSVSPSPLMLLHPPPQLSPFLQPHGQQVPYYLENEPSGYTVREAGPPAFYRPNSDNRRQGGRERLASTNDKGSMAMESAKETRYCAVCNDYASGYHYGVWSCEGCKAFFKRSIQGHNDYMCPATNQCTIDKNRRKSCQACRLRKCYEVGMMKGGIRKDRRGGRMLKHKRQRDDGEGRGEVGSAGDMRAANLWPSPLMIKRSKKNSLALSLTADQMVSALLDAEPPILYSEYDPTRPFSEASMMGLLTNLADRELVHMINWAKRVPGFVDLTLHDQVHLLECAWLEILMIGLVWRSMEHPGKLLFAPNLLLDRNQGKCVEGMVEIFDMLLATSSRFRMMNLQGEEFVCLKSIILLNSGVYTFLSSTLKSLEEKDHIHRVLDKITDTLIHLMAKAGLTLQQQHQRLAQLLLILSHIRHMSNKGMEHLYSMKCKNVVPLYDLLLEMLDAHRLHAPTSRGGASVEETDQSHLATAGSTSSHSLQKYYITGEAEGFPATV
Compound,outcome [1],Potency [2],Potency [3],Potency [4],outcome [5],Potency [6],Potency [7],Potency [8],outcome [9],Potency [10],Potency [11],Potency (Aromatase (Homo sapiens)),Potency [12],outcome [13],outcome [14],Potency [15]
OCCN1CCN(CCO)CC1,inactive,inactive,inactive,inactive,inactive,inactive,inactive,inactive,inactive,inactive,inactive,inactive,,,,
O=S(=O)(O)C(F)(F)F,inactive,inactive,inactive,inactive,inactive,inactive,inactive,,inactive,inactive,inactive,inactive,inactive,inactive,inactive,
CCc1nnc(NS(=O)(=O)c2ccc(N)cc2)s1,inactive,inactive,inactive,inactive,inactive,inactive,inactive,inactive,inactive,,inactive,inactive,,,,
O=c1oc2c(O)c(O)cc3c(=O)oc4c(O)c(O)cc1c4c23,inactive,inactive,inactive,inactive,inactive,inactive,inactive,,inactive,inactive,inactive,inactive,inactive,inactive,inactive,inactive
CCCCNCCCC,inactive,inactive,inactive,inactive,inactive,inactive,inactive,inactive,inactive,inactive,inactive,inactive,,,,
CCCCOc1cc(C(=O)NCCN(CC)CC)c2ccccc2n1,inactive,11.4 µM (active),5.07 µM (active),10.1 µM (active),inactive,inactive,11.4 µM (active),10.1 µM (active),inactive,inactive,inactive,inactive,,,,
CCCCNc1cc(C(=O)O)cc(S(N)(=O)=O)c1Oc1ccccc1,inactive,inactive,inactive,inactive,inactive,inactive,inactive,inactive,inactive,inactive,inactive,inactive,,,,
C=O,inactive,inactive,inactive,inactive,inactive,inactive,inactive,inactive,inactive,inactive,inactive,inactive,,,,
O=C1CCCc2ccccc21,inactive,inactive,inactive,inactive,inactive,inactive,inactive,,inactive,inactive,inactive,inactive,inactive,inactive,inactive,inactive
C=CC1CO1 (centres undefined),inactive,inactive,inactive,inactive,inactive,inactive,inactive,inactive,inactive,inactive,inactive,inactive,,,,
CN(CC1(C)CCCO1)S(=O)(=O)c1ccc(Cl)c(S(N)(=O)=O)c1 (centres undefined),inactive,inactive,inactive,inactive,inactive,inactive,inactive,inactive,inactive,inactive,,inactive,,,,
Cc1cccc(C)c1NC(=O)CN1CCCCCC1,inactive,inactive,inactive,inactive,inactive,inactive,inactive,,inactive,inactive,inactive,inactive,inactive,inactive,inactive,inactive
O=C(O)c1ccccc1Nc1cc(Cl)ccc1C(=O)O,inactive,inactive,inactive,inactive,inactive,inactive,inactive,inactive,inactive,,inactive,inactive,,inactive,inactive,inactive
CCOC(=O)c1ccccc1O,inactive,inactive,inactive,inactive,inactive,inactive,inactive,inactive,inactive,inactive,inactive,inactive,,,,
COC(=O)c1ccc(OC)cc1,inactive,inactive,inactive,inactive,inactive,inactive,inactive,,inactive,inactive,inactive,inactive,,,,
O=c1[nH]c(=O)n([C@H]2C[C@H](O)[C@@H](CO)O2)cc1C(F)(F)F,inactive,0.944 µM (active),0.133 µM (active),0.188 µM (active),inactive,inactive,inactive,,inactive,inactive,inactive,inactive,,inactive,inactive,
COc1cc(Cl)ccc1Cl,inactive,inactive,inactive,inactive,inactive,inactive,,inactive,inactive,inactive,inactive,inactive,,,,
CCN(CC)CC1CCCCN1CC(=O)N1c2ccccc2C(=O)Nc2cccnc21 (centres undefined),inactive,inactive,inactive,inactive,inactive,inactive,,inactive,inactive,inactive,inactive,inactive,inactive,inactive,inactive,inactive
